# Compounds with a hit are over-represented: about 4.1% of the library has one in this group of screens.
# DAX1 inh-1 = DAX1 (NR0B1) inhibitors on StAR promoter, primary screen, cell-based, luminescence, SF-1 (NR5A1), full-length DAX-1. HEK293T StAR-luciferase reporter, SF-1/DAX-1 repression relief. inhibition, % at 6.8 µM. 1.1% of 370,000 active. AID 652010, 2013;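 active means inhibition above the mean over all tested compounds plus 3 SD, cut at about 3.6% in these data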;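 further: 0% = DAX-1 cells with DMSO and 100% = cells lacking DAX-1 with DMSO; higher inhibition means more luminescence from relief of DAX-1 repression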
# ssDAF12 agonist = S. stercoralis DAF-12 nuclear receptor activators, primary screen, cell-based, luminescence, HEK293, GRIP1 co-expression, lit1-tk-luc; Nuclear hormone receptor DAF-12 (Strongyloides stercoralis); HEK293 ssDAF-12/GRIP1 lit1-tk-luc reporter; % of 3 µM dafachronic acid response; activation, % at 6.8 µM; 1% of 370,000 active; AID 652126, 2013;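 active means activation above the mean over all tested compounds plus 3 SD, cut at about 0.9% in these data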;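 further: 0% = DMSO-only wells and 100% = 3 µM delta7-dafachronic acid wells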
# DAX1 inh-2 = DAX1 (NR0B1) inhibitors, primary screen, cell-based, HEK293, Gal4-DAX1, luciferase luminescence. 0.99% of 340,000 active. Nuclear receptor subfamily 0 group B member 1 (Homo sapiens), P51843. HEK293 Gal4-DAX1 luciferase reporter. inhibition, % at 6.75 µM;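 active means inhibition above the mean over all tested compounds plus 3 SD, cut at about 4.2% in these data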;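 further: 0% = DAX1-transfected cells with DMSO and 100% = empty-vector control cells with DMSO; inhibition shows as a rise in luminescence from relieved DAX1 repression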
# Target sequence (P51843 207-470 limits assumed): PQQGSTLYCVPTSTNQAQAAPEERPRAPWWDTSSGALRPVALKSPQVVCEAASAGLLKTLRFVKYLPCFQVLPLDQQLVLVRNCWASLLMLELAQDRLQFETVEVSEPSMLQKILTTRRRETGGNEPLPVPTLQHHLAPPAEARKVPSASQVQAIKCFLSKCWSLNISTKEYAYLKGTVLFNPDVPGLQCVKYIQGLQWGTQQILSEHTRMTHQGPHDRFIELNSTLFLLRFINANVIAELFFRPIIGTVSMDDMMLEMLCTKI
# hgDAF-12 ag = H. glycines DAF-12 receptor agonists, primary screen, cell-based, luminescence, HEK293, GAL4 fusion, UAS-luciferase. activation, % at 6.8 µM. HEK293 GAL4-hgDAF12 UAS-luciferase reporter, agonist luminescence; normalized to butyrate control. Nuclear hormone receptor DAF-12 (Heterodera glycines), GAL4 fusion. 1.8% of 370,000 active. AID 687014, 2013;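 active means activation above a cutoff set at the mean of all screened compounds plus 3 SD, cut at about 10% in these data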;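 further: 0% = DMSO wells and 100% = sodium butyrate wells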
# hcDAF12 agonist = H. contortus DAF-12 nuclear receptor activators, primary screen, cell-based, luminescence, HEK293, lit1-tk-luc reporter. HEK293 hcDAF-12 lit1-tk-luc reporter; 0% DMSO, 100% Δ7-dafachronic acid. activation, % at 6.8 µM. 1.4% of 370,000 active. AID 652067, 2013;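 active means activation above the mean of all tested compounds plus 3 SD, cut at about 5.5% in these data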;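 further: 100% = response to 3 µM Δ7-dafachronic acid high control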
# Starred values were filed as active, the others as inactive; / = no result shown.
SMILES,DAX1 inh-1,ssDAF12 agonist,DAX1 inh-2,hgDAF-12 ag,hcDAF12 agonist
Cc1nc2c(ccc3nc(NC(=O)C(c4ccccc4)c4ccccc4)sc32)s1,0,2.5*,-1,0,5
COC(=O)[C@H]1C[C@@]2(O)CN(S(=O)(=O)c3ccc(C)cc3)C[C@@]2(OC(=O)NCc2ccccc2F)C[C@H]1C(=O)OC,1,0,2,-2,1
COc1ccc(Br)c(-c2nnc(CS(=O)(=O)c3ccccc3)o2)c1,1,-1,0,11*,0
CCC(C)NC(=O)Cn1cc(S(=O)(=O)N2CCCC2)c(S(=O)(=O)N2CCCC2)c1 (stereo unspecified),0,-1,1,3,-2
CCCCn1cnc2sc(-c3ccccc3)cc2c1=O,2,0,3,10*,2
Oc1cccc(C2c3[nH]c4ccccc4c3CCN2Cc2ccoc2)c1 (stereo unspecified),1,1.4*,1,0,4
Cc1cc(/C=C(\C#N)C(=O)OCC#N)c(C)n1CC(C)C,0,-1,1,2,0
COc1ccc(NC(=O)c2cc3ccccc3oc2=O)c(OC)c1,1,0,2,11*,5
COc1ccc(CCNC(=O)COc2ccc3c(C)cc(=O)oc3c2)cc1,0,-1,-1,4,1
COC(=O)c1[nH]c2ccc(F)cc2c1NS(=O)(=O)c1ccc(OC)cc1OC,0,1.1*,0,3,2
COc1cc2cc(Oc3ccc4ccc(=O)oc4c3)c(=O)oc2cc1OC(C)=O,1,-2,9.8*,-2,-3
COC(=O)[C@H](C)N(Cc1cn(Cc2ccccc2)nn1)S(=O)(=O)c1ccccc1Br,-1,-1,/,2,-1
COc1cc(OC)cc(-c2nc(-c3ccc(Br)cc3)no2)c1,0,-1,1,0,2
Cc1ccc2cc(COC(=O)c3cccc([N+](=O)[O-])c3)c(=O)[nH]c2c1,1,0,4.5*,-1,1
C[C@@H]1[C@H](O)[C@@H](C)/C=C/C=C/C=C/C=C/C=C/C=C/C=C/[C@H](OC2O[C@H](C)[C@@H](O)[C@H](N)[C@@H]2O)C[C@@H]2O[C@](O)(C[C@@H](O)C[C@@H](O)[C@H](O)CC[C@@H](O)C[C@@H](O)CC(=O)O[C@H]1C)C[C@H](O)[C@H]2C(=O)O (stereo partly specified),1,-1,/,7,-1
Cc1ccc(C(=O)Nc2ncn[nH]2)cc1,0,-1,3,2,-1
COc1ccccc1OCC(=O)Nc1ccccn1,3,0,2,13*,5
S=C(NCC1CCCCC1)OC1CCC12CCC(c1ccccc1)CC2 (stereo unspecified),0,-1,/,-2,3
O=C(Cn1cnc2sc(-c3ccccc3)cc2c1=O)N1CCOCC1,0,-1,0,1,-1
Cc1cccc(NC(=S)N/N=C/c2c[nH]c3ccccc23)c1,0,0,-1,14*,0
CC1CCCCC1NC(=O)COC(=O)C12CC3CC(CC(Cl)(C3)C1)C2 (stereo unspecified),0,-2,6.0*,2,0
Cc1ccc(Cl)cc1N1CCN(C(=O)C2CCC(=O)N2C(C)C)CC1 (stereo unspecified),1,1.7*,0,2,0
Cc1ccccc1/C=C1\CCCc2ccccc2C1=O,3,1,6.0*,10,4
CCOC(=O)Cn1cc(CN2CCS(=O)(=O)N(Cc3ccc(Cl)cc3)C(C(=O)OC)C2)nn1 (stereo unspecified),-1,-1,/,1,-1
O=S1(=O)CCN2N=C(C3CC3)SC2=N1,0,-2,6.2*,0,-1
SMILES,DAX1 inh-1,ssDAF12 agonist,DAX1 inh-2,hgDAF-12 ag,hcDAF12 agonist
COCCCNC(=O)COc1ccc(Br)cc1Cl,1,-1,1,11*,-1
CCCc1cc(C(=O)Nc2cc(Cl)ccc2O)no1,1,0,3,11*,5.6*
CC(C)CNC(=O)OCc1cn(Cc2ccccc2F)nn1,2,0,/,1,2
CCn1c(C(C)NC(C)=O)nc2ccccc21 (stereo unspecified),3,0,0,12*,4
COc1ccc(NC(=O)COC(=O)c2ccc3ccccc3n2)cc1,1,1,0,2,3
Cc1ccc(C(=O)Nc2ccc(Cl)cc2C(F)(F)F)c(Cl)c1,0,-1,1,13*,0

# Source: PubChem BioAssay (The Scripps Research Institute Molecular Screening Center)
